In the supplement of paper PMC11417369:
In all, about 25,000 sequences were measured (“ln(normalized median fluorescence intensity)”: median about 9.7, highest 2% from about 11 on). The sample as a whole holds a higher share of the highest values than the screen did.

Tested on: PfAP2-HC AP2 domain (GST-tagged)
Assay: gcPBM binding intensity (ln(normalized median fluorescence intensity)); higher = stronger DNA binding
Summary of the method: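 Binding intensity is the highest Masliner-normalised natural-log median intensity over replicate spots in either probe orientation. To obtain it, GST-tagged P. falciparum DNA-binding domains made in E. coli were incubated for 1 h on an Agilent 4 × 180k array of primer-extended double-stranded 36-bp intergenic genomic probes plus negative controls. Detection used Alexa488 anti-GST antibody with scanning at 488 nm.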

Sequence | gcPBM binding intensity (ln)
AAAAAAAAAAAAAAAACACACATACCCATATATTTT [CACACA_site6013] | 9.85
AGCTCTATATTTTACACATGCGATTTGGATATATAT [TGCATGCA_site105] | 9.84
TACACGCATAAACACACACACACACCCATATATATA [CACACA_site8114] | 11.3
ATACGTATATAATATACATGCATATATAGCACATAC [TGCATGCA_site376] | 9.83
AAATATAAACGGCACACACACAAAAAAAGAAAAAAA [CACACA_site649] | 11
TCATAGTAGAAACACACACACACACCCATATATATA [CACACA_site1737] | 11.3
TTCATTTTCATATATTGTACAAAATTTTATAAGGTT [XGTACX_site4522] | 9.58
AAAAAAAAAGATCACACACACATAAATATAAACAAA [CACACA_site5285] | 10.9
AATTATATATTATAATGTACATATATATAACTATAC [XGTACX_site1865] | 9.67
CAGAAATAGAGATACACACACACATATATTTATGTA [CACACA_site3968] | 11.3
ATAGTATACGGACACACACACACACCGATATATATA [CACACA_site5032] | 11.2
TACCAAAAGAAACACACACACAAAATATATAAATAT [CACACA_site1869] | 10.6
AAAAAAAAAAGAACCCGTACATAAATAATATATATA [XGTACX_site164] | 9.73
ATATATATGTATATAACATGCAACATTTAATAATAA [TGCATGCA_site1018] | 9.85
AATAAGCAGAAACACACACACAAAAAAAAAAAAAAA [CACACA_site719] | 10.1
CAATCAAATGGACACACACACACCTAAACATAAAAG [CACACA_site5524] | 10.5
ATGATACATAAAGAATATAAAACATGAAATATAATA [CACACA_negctrl_site1461] | 9.79
AAAAAACACCCATACACACACACACCGATATATATA [CACACA_site5808] | 11
AAAAAATTAATAAAAACACACAAAAAAAATAAACAA [CACACA_site1907] | 9.95
AATAAAATAAAATACACACATACATACATACAAATG [CACACA_site2438] | 11.2
TTTATTAGTAATTATACACACATATAAAATGAATAA [CACACA_site6754] | 9.67
CATACCTATAGACACACACACACACGCACGCACAAA [CACACA_site6374] | 10.4
CACCCACCCACATACACACACATACACATATATATA [CACACA_site1722] | 10.3

Sequence | gcPBM binding intensity (ln)
AAAAAATACAGACACACACACACACGCATATAAATA [CACACA_site7644] | 10.8
GTTACACCAACAAACACACACACACCCACCCACAAA [CACACA_site2427] | 10.6
AATTGTAAATTGGGCACTTATAAAAATGAACAAATA [CACACA_negctrl_site1583] | 9.71
TAAATTTATAGACACACACACATATAAATAAATATA [CACACA_site6530] | 10.8
ATATATACAAGTATTTTTTTTTCAAACATTATTTTT [CACACA_negctrl_site1808] | 9.68
ATATGATTTCACAAGACACACACATACAAATTTATA [CACACA_site9296] | 10.1
TTAAAAAATCACAACACACACACACGCAAAAAAAAA [CACACA_site6793] | 10.8
TGAATATTTCTATATACACACATATATATATATATA [CACACA_site3451] | 9.74
AAAAAAAAAAAAAAAACACACACAACACCCATACCT [CACACA_site9208] | 10.4
AATAAATATATGTACACACACAAATATATACATATC [CACACA_site1903] | 10.2
TCCTTATTACTTTTTTAAGTCGTAATGAAAGAAAAA [CACACA_negctrl_site1497] | 9.15
AAGTATTACAACCACACACACACCTATATATCATAG [CACACA_site7878] | 11
CATACATACGGACACACACACATATATATATATATA [CACACA_site5598] | 10.4
ATATAATGAATTATTAGAAAATAAAATGAATAAAGT [CACACA_negctrl_site690] | 9.87
TGATAATAAGCATACACACACACACTAGAAAAAAAA [CACACA_site4558] | 11.5
TAACTTGAATGGATATGTACATATATATATATATAT [XGTACX_site5990] | 10
CACCCATAGAAACACACACACGCATAAAAAAAAAAA [CACACA_site1513] | 10.7
ATAATTAACAAATACACACACACACCCAGACAAAAA [CACACA_site4445] | 10.8
AACATATACACGAACACACACACATATATATATATA [CACACA_site502] | 11.6
ATAGACAGCGCACAAACACACAAACACAGACCCCCA [CACACA_site4409] | 10.2
TATAATTTAACGACATGTACATATAAAAAAATATTT [XGTACX_site2395] | 9.75
TATACTCAGAAACACACACACACACCCAAAAAAAAA [CACACA_site4434] | 11.1
TTGTAGGAATTTATTTTGACTGATAATTAATACGTT [GTGCAC_negctrl_site46] | 9.47

Sequence | gcPBM binding intensity (ln)
AAGAAAAAAAAAATTACACACTGCGCAGATACACAA [CACACA_site1289] | 9.86
TATATAATTATAAGAACACACATATATATATATATA [CACACA_site2472] | 9.49
GACAATAAAAAGAAAAGTACATATATAAATTAACCA [XGTACX_site7858] | 9.65
CACACGCACGAACACACACACACACGCACGCACATA [CACACA_site6305] | 10.7
AAACGTACATAATACACACACATGTATACATATAAA [CACACA_site2048] | 10.2
CACAGACACGGACACACACACACAAAAAAAAAAAGA [CACACA_site4436] | 11.3
TATTTATTAAAACACACACACACACCCACAAAATAA [CACACA_site241] | 10.5
AAATAAAAAGGGTGCACACAAAAATATATATATATA [CACACA_site1728] | 9.94
AAAAAAAAAAAAGAAACACACACATATATATATATA [CACACA_site8525] | 10.7
ATTTCTTATTAAATTACACACAAAGTAAATAAATCT [CACACA_site3924] | 9.54
TATTCCCCCAAACACACACACACACCCACATACCAC [CACACA_site2304] | 10.7
AGAATAAAAAGGAACACACACACACCCATATATATA [CACACA_site3590] | 10.7
ATAAAATTTATATAAGCACACAAATATATATTTATA [CACACA_site9083] | 9.7
AATAAAATAATAAAAGCACACAAGAATACACCCAAA [CACACA_site7919] | 10.6
CATACACGCGGACACACACACACACGCATATATAAC [CACACA_site6427] | 11.2
AACAAATACAGACACACACACACACCCAAAAAAAAA [CACACA_site515] | 10.9
CCCACTAAAAAACACACACACACACCCATATATATA [CACACA_site6140] | 11
AAAGAAGGTAAACACACACACACACCGACAAAAAAA [CACACA_site9255] | 11.5
TTTTTTTTTTTTCTGTGTACATATATAATATATATA [XGTACX_site1592] | 9.7
TATCATGGGTGTATTTCACACACGGATAATCATTTA [CACACA_site8211] | 9.83
CCAACATGCCCACGCACACACAAAAAAAGCATGCAT [CACACA_site4217] | 10
AATATATATAAATAAACACACACAAATATAATAAAA [CACACA_site9176] | 10.8
TAACATATTATATATACATGCATACGTGAACTAATC [TGCATGCA_site888] | 9.72

Sequence | gcPBM binding intensity (ln)
ATAAAATGAAATATATGTACGCATCACTTGTTGAAC [XGTACX_site4530] | 9.72
TAACCTAAAATAACTACACACACATAAAAAAAAAAA [CACACA_site8807] | 11.2
AGTATATAAAATACTGTATCGATGGGGGAGGGCGCA [CACACA_negctrl_site1612] | 9.91
AATATTTTTTTATAAACACACATATATATAAATATA [CACACA_site3524] | 9.53
TATGTTTTTCGGTATGCATGCATATGCTTAATAATA [TGCATGCA_site184] | 9.55
TAAATACAGACATACACACATACACCCACATATATA [CACACA_site547] | 10.3
AATATATTTTAATACACACACACATATATATATATA [CACACA_site5969] | 10.4
CCATAAAAAGGATACACACACACACCGACATATATA [CACACA_site4653] | 10.9
TATTTAATGTGATACTTATATTATTTTATGATTAAA [GTGCAC_negctrl_site25] | 9.49
ACCTATTTCAAACACACACACACACTAACAAACATA [CACACA_site8233] | 10.8
TTTTTTTATATTTTTAGTACACATTGGTATATATAT [XGTACX_site4114] | 9.78
AAATTTATGAACCTAGTGCAGAAATTAAAAAGATGA [GTGCAC_site9396] | 9.54
CGAAGGTTTGGCCATGCATGTTATAAGAATATATGT [TGCATGCA_site441] | 9.51
CGCACAAAAATATACACACACACATATATATTTATT [CACACA_site3645] | 10.4
ACCATCCTTAATACTTATTTTTTCACAATTAAGTAA [GTGCAC_negctrl_site269] | 9.59
AAAAAAAAACAAAAAAGTACAAAATAAAAATACGTT [XGTACX_site4566] | 9.75
ACATACGAAAATTGGAAGGATAGATAAAAAGAAAAT [CACACA_negctrl_site51] | 9.66
GTACCTATTTCATACACACACACACGCAAACAAACA [CACACA_site6590] | 11.1
AAGCATTTTTTTTAAAGCCTGTTCATCATCCTTACC [CACACA_negctrl_site129] | 9.44
AACATTCTATGTTGCACACAAAGAGAAAAATTTATT [CACACA_site3995] | 9.78
AAAAAAAAAAAAAACATACACACAAATATATACATA [CACACA_site4010] | 10
